Assay [1] addresses Cellular tumor antigen p53 (Homo sapiens) (UniProt P04637). Briefly: Primary qHTS for small molecule compounds that upregulate eGFP-tagged delta133p53alpha (in N-terminal) cells. (AID 2060322). Further: nearly all actives have a fitted effect of over 75% in size. Further: potency means the concentration at half of the fitted maximal effect.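 On activation: series mostly up to about 56 µM; 0% = DMSO vehicle and 100% = reference activator.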 Particulars: NCI-H358 eGFP-delta133p53alpha fluorescence, 24 h; activation: stronger effect = higher value. Summed up: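 NCI-H358 cells pre-induced 24 h with 10 ng/ml doxycycline to express N-terminal eGFP-delta133p53alpha, then dosed 24 h at 37C without doxycycline; fixed, Hoechst-stained, GFP intensity by laser scanning cytometry, normalized to DMSO (0%) and 57.5 uM 5-azacytidine (100%).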
(In general: qHTS replaces the single test concentration by a dilution series.)

In assay [2] the target is Aldehyde dehydrogenase, mitochondrial (Homo sapiens) (UniProt P05091). Briefly: qHTS for Inhibitors of the Aldehyde Dehydrogenase Family (ALDH2) Primary screen (AID 2061308).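 Further: plate controls were vehicle for no effect and reference inhibitor for full effect; nearly all actives have a fitted effect of over 55% in size.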
For assay [3], the target named is Retinaldehyde dehydrogenase 3 (Homo sapiens) (UniProt P47895). Briefly: qHTS for Inhibitors of the Aldehyde Dehydrogenase Family (ALDH1A3) Primary screen (AID 2061315).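 Further: plate controls were DMSO vehicle for no effect and reference inhibitor for full effect.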

The results in this text go back to PubChem BioAssay (NCATS).

Results filed as inconclusive are left out. Values without a mark were called inactive. Activity calls are given as the source filed them. The call rests on the fitted dose curve; in most records, active means well fitted curve in the direction sought with a large enough effect; inconclusive means small, poorly fitted or top-dose-only effect, or another doubt; inactive means no such curve, though single readings can be large; an effect the other way counts as inactive or inconclusive.

Chain of Cellular tumor antigen p53 (Homo sapiens) (P04637 whole entry, looked up): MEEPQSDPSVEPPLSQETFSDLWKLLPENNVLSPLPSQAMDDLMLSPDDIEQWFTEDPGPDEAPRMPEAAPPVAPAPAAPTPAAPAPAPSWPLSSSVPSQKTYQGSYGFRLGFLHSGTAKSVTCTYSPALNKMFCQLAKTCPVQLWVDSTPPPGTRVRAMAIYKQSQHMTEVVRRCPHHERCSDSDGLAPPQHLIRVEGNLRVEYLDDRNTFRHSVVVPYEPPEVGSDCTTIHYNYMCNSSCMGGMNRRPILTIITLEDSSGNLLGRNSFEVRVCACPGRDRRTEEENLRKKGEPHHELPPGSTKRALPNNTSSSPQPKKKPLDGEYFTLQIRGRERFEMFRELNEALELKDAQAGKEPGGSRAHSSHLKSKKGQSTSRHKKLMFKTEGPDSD

Consider `CC(O)CO[C@@H]1O[C@H](CO)[C@@H](O)[C@H](O)[C@H]1O` (some centres not stated), for which the activation in assay [1] was -4.58%. Moreover, the Potency entry in assay [2] and in assay [3] was “inactive” each time.
For `COc1c2ccoc2cc2oc(CO[C@@H]3O[C@H](CO)[C@@H](O)[C@H](O)[C@H]3O)cc(=O)c12`, the activation in assay [1] is -23.2%. The Potency entry in assay [2] and in assay [3] was “inactive” in each case.
Regarding `C/C=C(\C)C(=O)O[C@@H]1CC2[C@@H](CC=C3C[C@@H](O[C@H]4C[C@H](OC)[C@H](O[C@H]5C[C@H](OC)[C@H](O[C@H]6C[C@H](OC)[C@H](O[C@H]7C[C@@H](OC)[C@H](O[C@@H]8O[C@H](CO)[C@@H](O)[C@H](O)[C@H]8O)[C@@H](C)O7)[C@@H](C)O6)[C@@H](C)O5)[C@@H](C)O4)CC[C@@]32C)[C@@]2(O)CC[C@H](C(C)=O)[C@@]12C` (some centres not stated), the activation in assay [1] is -9.92%. For the same compound, the activity change, negative = inhibition in assay [2] was 15.2% [at 11.2 µM]; in assay [3] it was -14.5% [at 11.2 µM].
As for `CN1CCc2nc(C(=O)N[C@@H]3C[C@@H](C(=O)N(C)C)CC[C@@H]3NC(=O)C(=O)Nc3ccc(Cl)cn3)sc2C1`, the activation in assay [1] is 1.91%. Moreover, the Potency entry in assay [2] and in assay [3] was “inactive” in each case.
For `C=C1CCC2(OC1)OC1CC3C4CC=C5CC(O)CC(O[C@@H]6OC[C@@H](O)[C@H](O)[C@H]6O)C5(C)C4CCC3(C)C1(O)C2C` (some centres not stated), the activation in assay [1] was 5.34%. The Potency result in assay [2] and in assay [3] was “inactive” each time.
Take `CC(=O)OC(C)C(C)(O)C(=O)O[C@@H]1CC[C@]2(C)CC(=O)C(=C(C)C)C[C@H]2[C@]1(C)OC(C)=O` (some centres not stated): the activation in assay [1] was 2.29%. For the same compound, the Potency result in assay [2] and in assay [3] was “inactive” in each case.
As to `COc1cccc(NC[C@@H](O)Cn2c3ccc(Br)cc3c3cc(Br)ccc32)c1`, in assay [1], the activation is 29.6%. Besides, the Potency entry in assay [2] and in assay [3] was “inactive” each time.
`C=CC(C)(C)c1[nH]c2cc3c(cc2c1CC1NC(=O)C2=CCCN2C1=O)C=CC(C)(C)O3` (configuration not stated): the activation in assay [1] was -10.7%. The Potency entry in assay [2] and in assay [3] was “inactive” each time.
For the compound `Cc1cc2sc(NC(=O)Cc3ccccc3)nc2cc1Cl`, in assay [1], the activation was -6.25%. The Potency entry in assay [2] and in assay [3] was “inactive” in each case.
For `C/C=C/C=C/C(=O)N1CC[C@]23c4ccccc4N[C@H]4N(C)c5cccc6c5[C@@]42CCN([C@H]6C2OC2(C)C)[C@H]13` (some centres not stated), the activation in assay [1] was 15.3%. For the same compound, the Potency result in assay [2] and in assay [3] was “inactive” in each case.
With `O=C(Nc1ccc(Cl)cc1)C1CCCN(C(=O)c2cccc(-c3ccco3)c2)C1` (configuration not stated), the activation in assay [1] is -4.77%. In addition, the Potency result in assay [2] and in assay [3] was “inactive” throughout.
For the compound `CC(C)(O)C1CCC2(C)CCCC(C)(O)C2C1` (configuration not stated), the activation in assay [1] is 2.68%. Besides, the Potency entry in assay [2] and in assay [3] was “inactive” throughout.
Turning to `COc1cc(OC)cc(C(=O)Nc2ccc(Cl)c(-c3nc4ccc(N(C)C)cc4[nH]3)c2)c1`, the activation in assay [1] was -11.5%. In addition, the Potency entry in assay [2] and in assay [3] was “inactive” each time.
Regarding `Cc1occc(=O)c1O[C@@H]1O[C@H](CO[C@@H]2OC[C@](O)(CO)[C@H]2O)[C@@H](O)[C@H](O)[C@H]1O`, the activation in assay [1] is 0%. In addition, the Potency entry in assay [2] and in assay [3] was “inactive” in each case.
As for `CC1(CCOC2OC(CO)C(O)C(O)C2O)CCC23OC2(C1)C(O)CC1C(C)(C(=O)O)CCCC13C` (configuration not stated), the activation in assay [1] was -13.7%. For the same compound, the Potency entry in assay [2] and in assay [3] was “inactive” in each case.
As for `CCC1C(=O)OC23C=C[C@@H]4C(C(=O)O)=CO[C@H](O[C@@H]12)[C@@H]43` (some centres not stated), in assay [1], the activation was 7.63%. In addition, the Potency entry in assay [2] and in assay [3] was “inactive” throughout.
As for `CC(=O)Nc1ccn(C2COC(COC(=O)c3ccccc3)O2)c(=O)n1` (configuration not stated), in assay [1], the activation was 16.4%. For the same compound, the Potency result in assay [2] and in assay [3] was “inactive” throughout.
With `C[C@H]1O[C@@H](O[C@H]2CC[C@@]3(C)C(CC[C@]4(C)C3CC=C3C5CC(C)(C)CC[C@]5(C(=O)O)CC[C@]34C(=O)O)C2(C)C)[C@H](O)[C@@H](O)[C@@H]1O` (some centres not stated), the activation in assay [1] was -12.2%. Besides, the Potency result in assay [2] and in assay [3] was “inactive” each time.
For `C[C@]1(CO)CCC[C@]2(C)C3=C(CCC12)COC3` (some centres not stated), the activation in assay [1] was -8.04%. Also, the Potency entry in assay [2] and in assay [3] was “inactive” each time.
Regarding `Cc1ccccc1CN1C2=NCCN2C(=O)C2=C1CCN(Cc1ccccc1)C2`, in assay [1], the activation was 29%. Further, the Potency entry in assay [2] and in assay [3] was “inactive” each time.
For `CNS(=O)(=O)c1ccccc1Nc1nc(Nc2ccc(N3CCN(C)CC3)cc2OC)ncc1Cl`, in assay [1], the Potency is 21.3 µM (active). The Potency result in assay [2] and in assay [3] was “inactive” throughout.
Consider `COC(=O)c1ccccc1O[C@@H]1O[C@H](CO[C@@H]2OC[C@@H](O)[C@H](O)[C@H]2O)[C@@H](O)[C@H](O)[C@H]1O`, for which the activation in assay [1] is -12.2%. For the same compound, the Potency result in assay [2] and in assay [3] was “inactive” in each case.
Consider `C=CCc1ccc(O[C@@H]2O[C@H](CO[C@@H]3O[C@H](CO)[C@@H](O)[C@H](O)[C@H]3O)[C@@H](O)[C@H](O)[C@H]2O)c(O)c1`, for which the activation in assay [1] was -5.34%. Also, the Potency result in assay [2] and in assay [3] was “inactive” in each case.
Regarding `CC(C)[C@H]1CCC(CO)=C[C@@H]1/C=C(\CO)C(=O)O`, the activation in assay [1] is -15.3%. The Potency entry in assay [2] and in assay [3] was “inactive” in each case.
